Data: PubChem BioAssay (NCATS)
Records with an inconclusive call do not appear. Active and inactive are the calls of the source. Unless noted, calls follow the shape of the dose curve; as a rule, active = well fitted curve in either direction with a large enough effect (not every such curve was filed as active); inconclusive = small, poorly fitted or top-dose-only effect, or another doubt; inactive = flat fitted curve, though single readings scatter.

Assays:
[1] = molecular target: Lysosomal acid glucosylceramidase (Homo sapiens) (UniProt P04062); assay: Glucocerebrosidase-p2 (AID 348; in the data active = potency below about 10 µM; also: potency is read from the fitted curve at half-maximal effect); conditions: purified GBA, blue fluorogenic substrate, 40 min
In short: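 Normal human glucocerebrosidase (0.2 nM) with blue fluorogenic substrate (80 uM final) in citrate/phosphate pH 5.9 with 10mM sodium taurocholate, 0.01% tween-20; 40 min RT, NaOH/glycine stop; fluorescence Ex 365/Em 440; AC50 from a titration from 0.6 nM upwards.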

[2] = AP1 Signaling Pathway (AID 357); conditions: ME-180 AP-1-bla reporter, EGF-induced, beta-lactamase ratio, 5 h; at 7.69 µM (top of the series) unless noted; also: % is scaled to controls: 0 for no effect and ±100 for the full control effect
In short: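 ME-180 cells with beta-lactamase reporter under AP-1 response element, stimulated with EC50 EGF; compounds tested in titration series, 5 h at 37 °C. CCF4 substrate added 2.5 h at room temperature; 460/530 nm emission ratio gave %activity and AC50.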

[3] = molecular target: Cytochrome P450 1A2 (Homo sapiens) (UniProt P05177); assay: p450-cyp1a2 (AID 410; calls by dose curve; also: potency is read from the fitted curve at half-maximal effect;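 as to activity change, negative = inhibition: -100% = full effect of reference inhibitor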); conditions: recombinant CYP1A2, luciferin-ME demethylation, luminescence; series mostly up to 57 µM
In short: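 20nM CYP1A2, 100uM Luciferin-ME (=Km), 100mM KPO4; cpd 10 min RT; +NADPH regen, 60 min RT; stop/detect 20 min; luminescence. Normalized to furafylline 57 uM = full inhibition.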

[4] = Stat Signaling Pathway (AID 446); conditions: ME-180 SIE beta-lactamase reporter, IL-6 stimulated, 5 h; at 7.69 µM (top of the series) unless noted;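 also: ME-180 cervical cancer cells given 40 pM IL-6 alongside compound; SIE-controlled beta-lactamase reporter measured as 460/530 nm FRET emission ratio; % is scaled to controls: 0 for no effect and ±100 for the full control effect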
In short: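 Emission at 460 and 530 nm (excitation 405 nm) reports SIE-controlled beta-lactamase in ME-180 cells. Cells received compound with 40 pM IL-6 for 5 hrs at 37 C; data scaled between 300 pM IL-6 and 125 nM JAK-inhibitor controls.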

[5] = molecular target: Glucocorticoid receptor (Homo sapiens) (UniProt P04150); assay: GR-EFC Redistribution (AID 451; calls by dose curve; also: potency is read from the fitted curve at half-maximal effect); conditions: CHO-K1 GR-EFC translocation, beta-gal luminescence, 2 h
In short: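 Translocation of GR-ED fusion to nuclear EA restores b-gal, read by luminescence after 1 h room-temperature detection. Engineered CHO-K1 biosensor cells, 1,000/well, exposed 2 h at 37 C to titrations up to 46 uM final.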

[6] = molecular target: Mitogen-activated protein kinase 10 (Mus musculus) (UniProt Q61831); assay: JNK3 AlphaScreen Assay (AID 530); conditions: JNK3 lysate, c-Jun phosphorylation; series mostly up to 57.1 µM;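 also: kinase came from lysate of stimulated human HepG2 cells; signal reports phosphorylation of biotinylated GST-cJun 1-79 at Ser73 with 10 µM ATP; % is scaled to controls: 0 for no effect and ±100 for the full control effect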
In short: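 Kinase buffer: 20 mM Tris-HCl pH 7.6, 10 mM MgCl2, 1 mM DTT, 0.1 mM Na3VO4, 0.01% Tween-20; ATP 10 uM. Substrate biotin-GST-cJun(1-79), enzyme from activated HepG2 lysates. Detection by Ser73 phospho-antibody AlphaScreen.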

[7] = molecular target: 3',5'-cyclic-AMP phosphodiesterase 4B (Homo sapiens) (UniProt Q07343); assay: qHTS Assay for Inhibitors of PDE-IV (AID 607; active = well fitted activation curve with a large enough effect in the main read-out, with a control signal flat, not every such curve was filed as active; also: % of control where 0% means no effect); conditions: HEK293 ACTOne CNG channel cells, membrane potential fluorescence; series mostly up to 22.9 µM
In short: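 The readout is membrane depolarisation from a cAMP-sensing CNG channel, detected with a potential dye at ex 535/em 590. Cells were HEK293-derived (endogenous PDE-IV) at 1000 cells/well, titrated up to 22.9 uM final.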

[8] = qHTS Assay for Lipid Storage Modulators (AID 1519; calls by dose curve); conditions: Drosophila S3 cells, BODIPY lipid droplet/cell ratio, laser cytometry, cells loaded with oleic acid; for activity change, negative = inhibition: at 57.5 µM (top of the series)
In short: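 Cells seeded at 5,000 per well were treated with compounds over a concentration series and loaded with oleic acid (400 uM, as added). Lipid droplet fluorescence (488 nm excitation, 500-530 nm channel) was read by laser-scanning cytometry and normalized to 20 uM Triacsin C.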

[9] = Primary qHTS for small molecule stabilizers of the endoplasmic reticulum resident proteome: Secreted ER Calcium Modulated Protein (SERCaMP) assay (AID 1508630; active = well fitted curve in the direction sought with a large enough effect; an effect the other way counts as inactive or inconclusive; also: % is scaled to controls: 0 for no effect and ±100 for the full control effect); conditions: SH-SY5Y GLuc-SERCaMP (Gaussia luciferase released on ER calcium loss) secretion, thapsigargin, luminescence; series mostly up to 38.4 µM
In short: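 The SH-SY5Y reporter protocol was run at 3 concentrations up to 38.3 uM (primary) or 11 concentrations (follow-up): 16 h compound, 100 nM thapsigargin for 4 h, then extracellular luciferase luminescence.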

[10] = molecular target: Cytochrome P450 2C9 (Homo sapiens) (UniProt P11712); assay: qHTS Assay for Inhibitors and Substrates of Cytochrome P450 2C9 (AID 883; active = well fitted curve in the direction sought with a large enough effect; an effect the other way counts as inactive or inconclusive; also: potency is read from the fitted curve at half-maximal effect; nearly all actives have a fitted effect of over 60% in size); conditions: recombinant CYP2C9, luciferin-H luminescence, 60 min; series mostly up to 57.1 µM
In short: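 Inhibition of CYP2C9 is scored as loss of luminescence, with 57uM sulphaphenazole defining 100% inhibition. Substrate Luciferin-H is used at 100uM, equal to its KM; enzyme at 10nM in 25mM KPO4, 60 min at 37C with NADPH regeneration.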

[11] = molecular target: Cytochrome P450 3A4 (Homo sapiens) (UniProt P08684); assay: qHTS Assay for Activators of Cytochrome P450 3A4 (AID 885; active = well fitted curve in the direction sought with a large enough effect; an effect the other way counts as inactive or inconclusive; also: nearly all actives have a fitted effect of over 65% in size); conditions: recombinant CYP3A4, Luciferin-PPXE luminescence, 60 min; series mostly up to 57.1 µM
In short: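 Activators are scored by enhanced luminescence from CYP3A4 conversion of luciferin-PPXE (25uM, equal to KM) to luciferin, after 60 min at RT with an NADPH-regenerating system.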

[12] = molecular target: Glucocorticoid receptor (Homo sapiens) (UniProt P04150); assay: GR-GFP Redistribution (AID 450;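 active = compounds whose dose series gives a full or clear partial fitted curve of increased nuclear translocation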; also: potency is read from the fitted curve at half-maximal effect); conditions: U2OS GR-GFP nuclear translocation, laser cytometry, 2 h
[13] = molecular target: Cytochrome P450 3A4 (Homo sapiens) (UniProt P08684); assay: qHTS Assay for Inhibitors and Substrates of Cytochrome P450 3A4 (AID 884; active = well fitted curve in the direction sought with a large enough effect; an effect the other way counts as inactive or inconclusive; also: potency is read from the fitted curve at half-maximal effect; nearly all actives have a fitted effect of over 50% in size); conditions: recombinant CYP3A4, Luciferin-PPXE luminescence; series mostly up to 57.1 µM
In short: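 Luminescent readout of luciferin produced by CYP3A4 (20 nM) dealkylation of Luciferin-PPXE, 25 uM (its KM). NADPH-driven reaction ran 60 min at RT after 10 min compound preincubation; data scaled to 57 uM ketoconazole as 100% inhibition.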

[14] = molecular target: Cytochrome P450 2D6 (Homo sapiens) (UniProt P10635); assay: qHTS Assay for Inhibitors and Substrates of Cytochrome P450 2D6 (AID 891; active = well fitted curve in the direction sought with a large enough effect; an effect the other way counts as inactive or inconclusive; also: potency is read from the fitted curve at half-maximal effect; nearly all actives have a fitted effect of over 60% in size); conditions: recombinant CYP2D6, luciferin-ME EGE luminescence; series mostly up to 57.1 µM
In short: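 Luminescent read-out of luciferin formed by 5 nM human CYP2D6 demethylating 30 uM Luciferin-ME EGE (Km level) over 60 min at room temperature after NADPH regeneration addition. Data normalized to full inhibition by 1.43 uM quinidine.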

[15] = molecular target: Ubiquitin carboxyl-terminal hydrolase 1 (Homo sapiens) (UniProt O94782); assay: Inhibitors of USP1/UAF1: Pilot qHTS (AID 504865; active = well fitted curve in the direction sought with a large enough effect; an effect the other way counts as inactive or inconclusive;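 also: rhodamine fluorescence freed from ubiquitin-rhodamine substrate followed over time; top concentration of the series differs between compounds; % is scaled to controls: 0 for no effect and ±100 for the full control effect; nearly all actives have a fitted effect of over 35% in size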); conditions: purified USP1/UAF1, Ub-rhodamine cleavage fluorescence; series mostly up to 54.9 µM
In short: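 1nM USP1/UAF1 + cpd, 15 min RT; start w/ Ub-Rho 150nM final; kinetic FL 480/540 nm, 6 reads q60 s. Buffer 50mM HEPES pH 7.8, 0.5mM EDTA, 1mM TCEP, 0.01% Tween-20, 0.1 mg/ml BSA.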

[16] = qHTS Assay for Identification of Small Molecule Agonists for Hypoxia Response Element Signaling Pathway (AID 914; active = well fitted activation curve with a large enough effect in the signal ratio, with a control signal flat, not every such curve was filed as active; the % refers to the signal ratio; also: % of control where 0% means no effect); conditions: ME-180 HRE-bla reporter, beta-lactamase ratio, CoCl2, 17 h; activation: stronger effect = higher value
In short: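 ME-180 cells carrying an HRE-driven beta-lactamase reporter were treated with compounds in a titration series plus an EC50 level of CoCl2 for 17 h at 37 degrees Celsius; CCF4 readout as the 460nm/530nm ratio gave AC50 values.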

[17] = molecular target: Cytochrome P450 2C19 (Homo sapiens) (UniProt P33261); assay: qHTS Assay for Inhibitors and Substrates of Cytochrome P450 2C19 (AID 899; active = well fitted curve in the direction sought with a large enough effect; an effect the other way counts as inactive or inconclusive; also: potency is read from the fitted curve at half-maximal effect; nearly all actives have a fitted effect of over 60% in size); conditions: recombinant CYP2C19, luciferin-H EGE luminescence; series mostly up to 57.1 µM
In short: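 5nM enzyme + 10uM Luciferin-H EGE (=KM), 50mM KPO4; cpd pin-transferred, 10 min 37C; NADPH regen, 60 min 37C; stopped w/ luciferin detection reagent, 20 min; luminescence. Normalized to 57uM ketoconazole (AC100).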

[18] = measured here: cell count channel max response
[19] = measured here: lipid channel max response

Sequence of Cytochrome P450 3A4 (Homo sapiens) (P08684 whole entry, looked up): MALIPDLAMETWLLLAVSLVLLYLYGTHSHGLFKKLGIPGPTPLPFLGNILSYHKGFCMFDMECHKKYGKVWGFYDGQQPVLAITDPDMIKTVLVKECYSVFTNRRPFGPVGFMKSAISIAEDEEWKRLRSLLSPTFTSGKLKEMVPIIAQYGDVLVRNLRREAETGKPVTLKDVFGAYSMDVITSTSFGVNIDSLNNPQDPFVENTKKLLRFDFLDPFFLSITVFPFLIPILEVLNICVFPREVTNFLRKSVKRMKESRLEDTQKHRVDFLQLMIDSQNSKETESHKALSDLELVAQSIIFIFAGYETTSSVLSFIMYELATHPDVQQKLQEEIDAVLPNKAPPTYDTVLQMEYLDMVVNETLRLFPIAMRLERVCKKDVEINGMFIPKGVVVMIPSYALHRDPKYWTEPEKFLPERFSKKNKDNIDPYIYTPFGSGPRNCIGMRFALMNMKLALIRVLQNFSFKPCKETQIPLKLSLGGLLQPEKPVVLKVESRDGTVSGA
Sequence of Glucocorticoid receptor (Homo sapiens) (P04150 whole entry, looked up, the tested form may be a part): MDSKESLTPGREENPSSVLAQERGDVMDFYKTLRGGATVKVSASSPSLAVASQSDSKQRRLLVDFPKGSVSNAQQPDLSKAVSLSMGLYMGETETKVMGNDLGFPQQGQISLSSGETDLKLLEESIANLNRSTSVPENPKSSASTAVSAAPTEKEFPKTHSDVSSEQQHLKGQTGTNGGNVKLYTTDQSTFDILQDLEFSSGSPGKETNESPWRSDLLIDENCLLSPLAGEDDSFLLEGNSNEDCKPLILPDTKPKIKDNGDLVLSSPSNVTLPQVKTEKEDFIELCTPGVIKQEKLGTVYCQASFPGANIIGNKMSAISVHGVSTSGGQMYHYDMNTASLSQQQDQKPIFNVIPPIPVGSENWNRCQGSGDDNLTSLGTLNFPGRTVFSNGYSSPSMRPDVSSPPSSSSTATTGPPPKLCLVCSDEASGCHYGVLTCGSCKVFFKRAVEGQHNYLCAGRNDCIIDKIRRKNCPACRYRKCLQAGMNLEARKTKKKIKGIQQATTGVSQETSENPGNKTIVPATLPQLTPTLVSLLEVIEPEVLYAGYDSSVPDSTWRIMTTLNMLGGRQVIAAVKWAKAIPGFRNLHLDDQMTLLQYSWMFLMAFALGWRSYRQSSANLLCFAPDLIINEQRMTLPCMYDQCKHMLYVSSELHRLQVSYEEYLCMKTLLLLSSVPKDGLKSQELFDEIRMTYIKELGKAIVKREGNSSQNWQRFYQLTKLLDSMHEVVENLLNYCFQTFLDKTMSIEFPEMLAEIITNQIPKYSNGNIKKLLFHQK
Sequence of 3',5'-cyclic-AMP phosphodiesterase 4B (Homo sapiens) (Q07343 whole entry, looked up): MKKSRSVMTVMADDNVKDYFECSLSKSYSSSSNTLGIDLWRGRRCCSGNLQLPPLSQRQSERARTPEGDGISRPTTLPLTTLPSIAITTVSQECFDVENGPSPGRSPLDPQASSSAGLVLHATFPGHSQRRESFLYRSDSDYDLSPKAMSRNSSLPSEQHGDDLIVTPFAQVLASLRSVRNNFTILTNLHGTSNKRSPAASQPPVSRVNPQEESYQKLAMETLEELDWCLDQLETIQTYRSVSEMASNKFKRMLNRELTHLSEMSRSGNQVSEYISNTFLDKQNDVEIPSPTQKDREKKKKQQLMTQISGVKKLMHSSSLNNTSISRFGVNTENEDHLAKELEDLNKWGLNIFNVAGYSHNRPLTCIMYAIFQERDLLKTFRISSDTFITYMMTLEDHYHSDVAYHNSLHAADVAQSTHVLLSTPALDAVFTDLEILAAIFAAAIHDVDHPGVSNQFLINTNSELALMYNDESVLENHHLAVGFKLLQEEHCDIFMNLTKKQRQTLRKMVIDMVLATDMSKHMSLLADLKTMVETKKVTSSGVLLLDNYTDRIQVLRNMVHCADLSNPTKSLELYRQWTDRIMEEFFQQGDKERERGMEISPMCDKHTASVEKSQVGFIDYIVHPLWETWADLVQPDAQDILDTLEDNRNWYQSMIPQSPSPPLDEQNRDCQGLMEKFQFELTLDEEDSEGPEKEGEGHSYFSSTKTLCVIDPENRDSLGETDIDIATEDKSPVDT
Sequence of Lysosomal acid glucosylceramidase (Homo sapiens) (P04062 whole entry, looked up): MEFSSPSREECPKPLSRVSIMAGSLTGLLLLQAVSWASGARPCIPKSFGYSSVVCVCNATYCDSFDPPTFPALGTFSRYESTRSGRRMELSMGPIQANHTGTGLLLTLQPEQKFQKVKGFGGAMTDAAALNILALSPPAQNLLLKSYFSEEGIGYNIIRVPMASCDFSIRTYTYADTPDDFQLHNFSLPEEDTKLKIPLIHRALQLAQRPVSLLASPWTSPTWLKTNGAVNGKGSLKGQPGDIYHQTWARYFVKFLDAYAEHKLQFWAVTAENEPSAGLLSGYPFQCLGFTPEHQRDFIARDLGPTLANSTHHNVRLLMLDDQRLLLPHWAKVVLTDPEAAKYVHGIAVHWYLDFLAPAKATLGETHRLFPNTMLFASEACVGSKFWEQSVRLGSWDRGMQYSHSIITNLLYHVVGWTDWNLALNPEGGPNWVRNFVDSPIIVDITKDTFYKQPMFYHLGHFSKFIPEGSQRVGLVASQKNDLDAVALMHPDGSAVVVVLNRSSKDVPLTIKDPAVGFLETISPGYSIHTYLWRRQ
Sequence of Cytochrome P450 1A2 (Homo sapiens) (P05177 whole entry, looked up): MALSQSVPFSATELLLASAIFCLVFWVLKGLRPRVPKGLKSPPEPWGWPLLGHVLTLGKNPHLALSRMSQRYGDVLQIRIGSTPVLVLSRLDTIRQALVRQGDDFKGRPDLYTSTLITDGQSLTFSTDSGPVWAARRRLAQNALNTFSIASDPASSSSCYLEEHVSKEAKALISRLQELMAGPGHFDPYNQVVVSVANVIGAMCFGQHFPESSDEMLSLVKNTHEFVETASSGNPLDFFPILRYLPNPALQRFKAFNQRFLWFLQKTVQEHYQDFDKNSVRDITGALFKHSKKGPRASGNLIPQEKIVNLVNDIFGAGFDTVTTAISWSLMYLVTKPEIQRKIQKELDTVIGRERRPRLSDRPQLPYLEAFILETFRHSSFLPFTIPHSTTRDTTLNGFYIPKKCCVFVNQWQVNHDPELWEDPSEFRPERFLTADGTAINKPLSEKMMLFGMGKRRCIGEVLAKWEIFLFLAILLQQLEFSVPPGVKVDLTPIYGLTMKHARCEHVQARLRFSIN
Sequence of Cytochrome P450 2C9 (Homo sapiens) (P11712 whole entry, looked up): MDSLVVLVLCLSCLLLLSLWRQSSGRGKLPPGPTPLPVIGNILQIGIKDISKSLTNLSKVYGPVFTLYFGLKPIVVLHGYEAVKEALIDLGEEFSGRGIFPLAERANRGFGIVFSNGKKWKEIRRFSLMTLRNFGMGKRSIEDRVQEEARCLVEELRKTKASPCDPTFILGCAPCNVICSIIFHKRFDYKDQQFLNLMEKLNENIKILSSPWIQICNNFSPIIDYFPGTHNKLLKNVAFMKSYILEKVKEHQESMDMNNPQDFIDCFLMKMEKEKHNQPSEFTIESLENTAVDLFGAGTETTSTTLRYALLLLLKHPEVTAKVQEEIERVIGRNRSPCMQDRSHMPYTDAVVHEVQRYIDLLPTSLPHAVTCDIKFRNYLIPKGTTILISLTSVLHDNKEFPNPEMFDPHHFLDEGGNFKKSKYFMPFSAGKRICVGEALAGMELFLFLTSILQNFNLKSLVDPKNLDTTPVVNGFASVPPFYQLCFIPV
Sequence of Ubiquitin carboxyl-terminal hydrolase 1 (Homo sapiens) (O94782 whole entry, looked up): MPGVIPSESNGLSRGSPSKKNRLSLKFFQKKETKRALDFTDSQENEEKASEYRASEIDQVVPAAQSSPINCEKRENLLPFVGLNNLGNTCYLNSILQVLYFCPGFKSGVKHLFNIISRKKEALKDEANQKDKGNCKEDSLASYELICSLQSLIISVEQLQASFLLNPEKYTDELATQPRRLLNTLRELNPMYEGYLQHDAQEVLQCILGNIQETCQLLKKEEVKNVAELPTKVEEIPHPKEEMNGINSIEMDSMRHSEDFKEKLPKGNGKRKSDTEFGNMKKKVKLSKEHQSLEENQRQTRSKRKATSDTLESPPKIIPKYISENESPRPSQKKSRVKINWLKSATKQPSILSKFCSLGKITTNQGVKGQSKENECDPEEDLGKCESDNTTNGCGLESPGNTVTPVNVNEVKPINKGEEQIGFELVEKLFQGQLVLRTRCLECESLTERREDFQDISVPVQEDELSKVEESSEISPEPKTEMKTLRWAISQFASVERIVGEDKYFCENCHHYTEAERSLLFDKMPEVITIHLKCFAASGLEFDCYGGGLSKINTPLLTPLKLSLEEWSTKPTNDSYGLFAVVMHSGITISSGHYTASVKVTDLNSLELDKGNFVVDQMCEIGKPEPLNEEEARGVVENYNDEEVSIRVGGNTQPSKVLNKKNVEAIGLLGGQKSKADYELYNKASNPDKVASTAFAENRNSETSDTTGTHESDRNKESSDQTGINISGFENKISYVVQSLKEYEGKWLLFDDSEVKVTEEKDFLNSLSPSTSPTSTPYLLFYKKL
Sequence of Cytochrome P450 2C19 (Homo sapiens) (P33261 whole entry, looked up): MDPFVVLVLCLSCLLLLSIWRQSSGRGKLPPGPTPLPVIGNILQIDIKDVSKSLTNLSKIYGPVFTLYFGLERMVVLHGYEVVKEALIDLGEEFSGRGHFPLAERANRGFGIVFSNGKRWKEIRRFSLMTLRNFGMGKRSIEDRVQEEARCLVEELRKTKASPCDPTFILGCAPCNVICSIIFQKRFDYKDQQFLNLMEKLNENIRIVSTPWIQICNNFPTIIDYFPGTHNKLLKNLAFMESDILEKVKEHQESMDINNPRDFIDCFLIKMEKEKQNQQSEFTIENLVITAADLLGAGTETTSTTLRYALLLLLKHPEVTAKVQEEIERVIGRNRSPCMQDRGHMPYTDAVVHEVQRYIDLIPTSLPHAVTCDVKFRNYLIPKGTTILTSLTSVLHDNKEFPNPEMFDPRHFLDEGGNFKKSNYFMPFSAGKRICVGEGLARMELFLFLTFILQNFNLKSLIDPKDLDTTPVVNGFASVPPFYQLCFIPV

CS(=O)(=O)N1CCC2(CCN(c3ccncc3)CC2)CC1
inactive: Potency [1] > 11.4 µM | activity change, negative = inhibition [2] -13.1% | activity, negative = inhibition [4] 0.543% | Potency [5] > 46 µM | Potency [6] | Potency [7] | activity change, negative = inhibition [8] 3.83% | outcome [9]
7.45%: max response [8, 18]
13.6%: max response [8, 19]
active: Potency [3] 12.6 µM

N#Cc1cccc(NC(=O)N2CCCC3(CCN(C(=O)c4ccco4)CC3)C2)c1
5.8%: max response [8, 18]
inactive: Potency [1] > 11.4 µM | activity change, negative = inhibition [2] -14.7% | activity, negative = inhibition [4] -1.77% | Potency [5] > 46 µM | Potency [6] | Potency [7] | Potency [11] | activity change, negative = inhibition [8] 7.75% | outcome [9]
16.6%: max response [8, 19]
active: Potency [3] 15.8 µM | Potency [10] 3.98 µM

O=S(=O)(c1ccccc1)N1CCC2(CCN(Cc3nccs3)CC2)CC1
inactive: Potency [1] > 11.4 µM | activity change, negative = inhibition [2] 19.1% | Potency [3] | activity, negative = inhibition [4] -4.54% | Potency [5] > 46 µM | Potency [6] | Potency [7] | activity change, negative = inhibition [8] 0.281% | outcome [9]
4.88%: max response [8, 18]
7.01%: max response [8, 19]

CN(C)c1ccc(-c2nc(NCc3cccnc3)c3ccccc3n2)cc1
inactive: activity change, negative = inhibition [2] -8.92% | activity, negative = inhibition [4] 19.7% | Potency [12] > 46 µM | Potency [5] > 46 µM | Potency [6] | Potency [7] | Potency [11] | activity change, negative = inhibition [8] 8.26% | Potency [15] | outcome [9]
-14.2%: max response [8, 18]
-5.05%: max response [8, 19]
active: Potency [1] 9.34 µM | Potency [3] 1.58 µM | Potency [13] 2 µM | Potency [14] 7.94 µM

N#Cc1ccc(CN2CC[C@@]3(CCCN(C(=O)c4cc(C(F)(F)F)cc(C(F)(F)F)c4)C3)C2)cc1
active: Potency [3] 25.1 µM | Potency [13] 5.01 µM
-0.217%: max response [8, 18]
4.67%: max response [8, 19]
inactive: Potency [1] > 11.4 µM | activity change, negative = inhibition [2] 17.7% | activity, negative = inhibition [4] -2.46% | Potency [5] > 46 µM | Potency [6] | Potency [7] | Potency [11] | activation [16] 13.6% | activity change, negative = inhibition [8] 2.06% | outcome [9]

Cn1cccc1C(=O)N1CCC2(CC1)CN(c1ccncc1)C2
4.51%: max response [8, 19]
0.464%: max response [8, 18]
inactive: Potency [1] > 11.4 µM | activity change, negative = inhibition [2] -6.05% | Potency [3] | activity, negative = inhibition [4] -3.69% | Potency [5] > 46 µM | Potency [6] | Potency [7] | activity change, negative = inhibition [8] 2.57% | outcome [9]
active: Potency [10] 5.01 µM | Potency [17] 1.26 µM
